Experimental data as given in PubChem BioAssay (NCI).
This is part of a sample that, as a whole, favours compounds with a hit. Of some 83,000 tested, about 20% had one in any assay.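 The test compound was applied at a single concentration to cells in 96-well plates for 48 hours, and percent growth was recorded.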 A number with no mark means an inactive call. Activity calls are given as the source filed them. How the source made its calls: active means growth percent below 10; inactive means the rest.

Tested on: NCI-H460 lung
Assay: NCI-60 one-dose screen, 48 h (100 = growth as untreated, 0 = no growth, -100 = all killed)
Settings: 10 µM unless noted

Compared with `CC(O)c1cc2ccccc2c(=O)o1` (centres undefined), `Cc1ccc2c(c1)C(=O)/C(=C/c1cccc(F)c1)S2` is higher in growth: 104% for the first, 105% for the second.

Going from `NC/C(=C/F)COc1ccc2nc(NCc3cccnc3)oc2c1` to `CCOC(=O)c1c(Nc2ccccc2)nn2c(-c3ccc(OC)cc3)ccnc12`, the growth falls from 98.8% to 93.5%.

Compared with `Cc1ccc(NC(=O)N[C@@H](Cc2cc(F)cc(F)c2)C(=O)NC2C(=O)N3C[C@H](O)C[C@H]3C(=O)N3CCCC[C@H]3C(=O)N[C@@H](CO)C(=O)N3C[C@H](C)C[C@H]3C(=O)O[C@H]2C)c(F)c1` (some centres undefined), `Cc1cc(C)c(N2C(=O)CC(Nc3ccc(Cl)cc3Cl)C2=O)c(C)c1` (centres undefined) is higher in growth: 37.3% for the first, 105% for the second.

Compared with `O=c1[nH]c2ccccc2cc1CSc1ccccc1Nc1nccc(-c2ccc(Cl)cc2)n1`, `Cc1cccc2c3c(sc12)C(c1ccc(Cl)cc1)c1c(nc(CC(=O)Nc2ccccc2)[nH]c1=O)O3` (centres undefined) is lower in growth: 97.5% for the first, 42.1% for the second.

Going from `CCn1c(SCC(=O)Nc2cccc(C(=O)/C=C/c3ccc(Br)cc3)c2)nc2ccccc2c1=O` to `O=C(CCn1c[n+](CC(=O)c2ccc(-c3ccccc3)cc2)c2ccccc21)Nc1cccc2cccnc12`, the growth falls from 98.9% to 55.3%.

Going from `C#CCOC(=O)[C@@H]1CCCN1CC#C` to `C#CC(=O)N(c1ccc(OC)cc1OC)C(C(=O)NCC(=O)OCC)c1cccs1` (centres undefined), the growth falls from 87.8% to 82.2%.

Compared with `COc1cc2nc(Cl)nc(Nc3cccc(C4=Nc5c(N)nc(N)nc5NC(c5ccc(Br)cc5)C4)c3)c2cc1OC` (centres undefined), `CC(C)(C)CC(C)(C)n1nnnc1C(Nc1nccs1)c1cc2cccc3ccc4cccc1c4c32` (centres undefined) is higher in growth: 28% for the first, 103% for the second.

Compared with `COc1ccc(C(=O)CSc2nc3c(c(Nc4ccc(S(N)(=O)=O)cc4)n2)CCCC3)cc1`, `CCCSc1nc(Nc2ccc(/C(C)=N\NC(N)=S)cc2)c(C#N)c(-c2ccccc2)n1` is lower in growth: 91.2% for the first, 32.7% for the second.

Compared with `Nn1c(N/N=C/c2nc3ccccc3s2)n[nH]c1=S`, `Nc1nc(-c2cccc([N+](=O)[O-])c2)c(N=Nc2ccccc2)s1` is lower in growth: 110% for the first, 56.6% for the second.

First: Cc1ccc(NC(=O)CNc2cc(C(N)=O)cc(F)c2C)c(Cl)c1
Second: CC(=O)C1=C(C)NC(NNC(N)=S)=NC1c1ccccc1 (centres undefined)
The growth of the first is lower: 102% for the first, 104% for the second.

Compared with `C=C(C=O)[C@@H]1CC[C@]2(C)[C@H](C(=O)C=C3[C@H]4C[C@](C)(C(=O)OC)CC[C@]4(C)CC[C@]32C)[C@@]1(C)CCC#N`, `CC1(C)CC[C@]2(C(=O)N3CCOCC3)CC[C@]3(C)C(=CC[C@@H]4[C@@]5(C)C/C(=C/c6ccccn6)C(=O)C(C)(C)[C@@H]5CC[C@]43C)[C@@H]2C1` is higher in growth: 32.4% for the first, 54.9% for the second.

Compared with `COc1cc(OC)c(S(N)(=O)=O)cc1C(C)=O`, `COc1ccc(/C=C/C(=O)c2cc(S(N)(=O)=O)c(OC)cc2OC)cc1` is lower in growth: 107% for the first, 69.8% for the second.

Going from `N#C/C(=C\c1ccc(-c2ccc(Cl)cc2Cl)o1)c1ccc(F)cc1` to `O=C(Nc1nonc1-c1ccccc1)c1ccc(C(F)(F)F)cc1`, the growth falls from 90.7% to 47.6%.

Compared with `O=S(=O)(Nc1ccc2c(c1)OCO2)c1ccc(-c2cnc(C3CC3)o2)cc1`, `CS(=O)(=O)c1ccc(-n2cc(/C=N/O)c(-c3ccccc3)n2)cc1` is higher in growth: 23.5% for the first, 93.9% for the second.

First: CC1(COc2ccc3ncc(C#Cc4cncc(C(=O)Nc5cccc(C(F)(F)F)c5)c4)n3n2)COC1
Second: COc1cc(-c2nn(C(C)(C)C)cc2-c2ccnc(NCCCNS(=O)(=O)c3ccccc3)n2)ccc1Cl
The growth of the first is higher: 85.4% for the first, 71.1% for the second.

Going from `COc1cccc2c1CN(C(=O)c1ccc(O)c(C(=O)N3Cc4ccc(OCCC[P+](c5ccccc5)(c5ccccc5)c5ccccc5)cc4C3)c1)C2` to `C[C@H]1c2[nH]c3ccccc3c2C[C@H]2C(=O)N(CCCCCCC(=O)NO)CC(=O)N21`, the growth rises from 61.4% to 82.7%.

For `Fc1ccc(-c2cc3nc(C(Cl)Cl)nc(-c4ccc(F)cc4)n3n2)cc1`, the growth was -52.9% (active).
`CCNC(=O)N1CCc2cc(OC)c(OCCc3ccc(OC)cc3)cc2C1c1ccc(OC)cc1C` (centres undefined) was tested, and the growth was 1.22% (active).
With `CCNC(=O)N1CCc2cc(OC)c(OCCc3ccc(OC)cc3)cc2C1c1ccc(Cl)cc1C` (centres undefined) the growth was 1.35% (active).
For `COc1ccc2c(c1)c(-c1cc(N)n3nc(-c4cn(C)c5ccc(OC)cc45)cc3n1)cn2C`, the growth was -64.3% (active).
For `C=CCn1c(SCC(=O)Nc2ccc(C(=O)/C=C/c3cc(OC)c(OC)c(OC)c3)cc2)nnc1-c1c[nH]c2ccccc12`, the growth was 3.42% (active).
For `CN1CCN(Cc2ccc(NC(=O)c3cncc(C#Cc4cnc5ccc(N6CCN(C)CC6)nn45)c3)cc2C(F)(F)F)CC1`, the growth was -82.4% (active).
With `C=C(C)[C@@H]1CC[C@]2(COC)CC[C@]3(C)[C@H](CC[C@@H]4[C@@]5(C)CCCNC(C)(C)[C@@H]5CC[C@]43C)[C@@H]12` the growth was -30% (active).
